The entries come from a sample that favours hits as a whole.
TTR transcr act: TTR transcription activators in neuroblastoma reporter cells, primary screen, cell-based, luminescence, SH-SY5Y, TTR promoter Gaussia luciferase | actives 1.3% (n = 92,000) | 100% = recombinant luciferase protein wells | AID 1117267, 2014 | activation, % at 16.7 µM;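 active means activation above the mean of all tested compounds plus 3 SD, cut at about 9.5% in these data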;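 further: cells exposed to compounds for one day before reading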
HuH7 TTR inh: TTR promoter reporter inhibitors in hepatoma cells, counter-screen for TTR transcription activator project, cell-based, luminescence, HuH7 hepatoma; shares compounds with TTR transcr act; HuH7 TTR promoter-Gaussia luciferase reporter; inhibition, % at 16.7 µM; actives 4% (n = 1,100);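 active means average inhibition above the solvent-only control wells' mean plus 3 SD, cut at about 15% in these data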;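 further: inhibitors lower well luminescence so higher value means more inhibition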
TTR act confirm: TTR transcription activators, retest, confirmation, cell-based, luminescence, SH-SY5Y, triplicate; SHSY5Y TTR promoter Gaussia luciferase; 100% = purified Lucia enzyme wells, no cells; 1,100 tested, under 10 active; shares compounds with TTR transcr act; activation, % at 16.7 µM;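 active means mean activation above a set limit taken from the earlier primary screen, cut at about 11% in these data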
Of the large screens only hits and unclear results are named; the others gave an inactive call (follow-up assays come after a bar, where shown).

CCn1nc(C)c(CN2CCCC(C(=O)c3cccc(OC(C)C)c3)C2)c1C (centres undefined)	none
CC1CN(S(=O)(=O)c2cc(C(=O)N3CCCCC3C)ccc2Cl)CC(C)O1 (centres undefined)	none
CCn1c(=O)c(C)nn2c3ccccc3nc12	none
CC(/C=N\NC(=O)Cn1cncn1)=C/c1ccc(C(C)C)cc1	none
CCOC(=O)C1CCCN(C(=O)CCn2nnnc2CN2CCOCC2)C1 (centres undefined)	none
COc1ccc(C2c3c(ccc4ccccc34)Oc3ncn4nc(CO/N=C/c5ccccc5)nc4c32)cc1 (centres undefined)	TTR transcr act 12
CC(/C=N/NC(=O)Cn1nccc1C)=C\c1ccc(C(C)C)cc1	none
O=C(COC(=O)CCc1ccc(S(=O)(=O)N2CCOCC2)cc1)NC(=O)NC1CCCCC1	none
CC[C@]12c3[nH]c4cc(-c5ccco5)ccc4c3CCN1C(=O)[C@@H](CC(=O)NCc1ccc(OC)c(OC)c1)C[C@@H]2C(=O)N1CCN(C(=O)C2CC2)CC1	TTR transcr act 10.4 | HuH7 TTR inh inactive | TTR act confirm inactive
O=C(Nc1ccc(F)cc1)OCc1cn(Cc2ccc(F)c(F)c2)nn1	none
C=CCC[C@@H](Cc1ccc(F)cc1)C(=O)OC[C@@H](Cc1ccccc1)NC(=O)[C@H](CC=C)CC(=O)NCCO	none
COc1ccc(C(=O)CCS(=O)(=O)c2ccc(C)cc2)cc1OC	none
O=C(OCc1ccc(CSc2nnc(-c3cccc4ccccc34)o2)cc1)c1ccc(F)cc1	none
CCOCCCNC(=O)C(NC(=O)c1ccc(NC(C)=O)cc1)c1ccc(OC)cc1 (centres undefined)	none
COc1ccc(-c2csc3nc(-c4cccnc4)nc(N4CCC(C(N)=O)CC4)c23)cc1OC	none
Cc1ccc([N+](=O)[O-])cc1NC(=O)Cc1cccs1	none
COc1ccc(COc2ncnc3ccc(Br)cc23)cc1F	none
O=C(CC(=O)c1ccccc1)CS(=O)(=O)c1ccccc1	none
CC(C)C[C@H](NC(=O)N1CC(=O)Nc2ccccc21)C(=O)N[C@@H](C(=O)O)c1ccccc1	none
CCOCC(=O)NCc1ccc2c(c1)OCO2	TTR transcr act 12 | HuH7 TTR inh inactive | TTR act confirm inactive
CC(=O)/C(N=Nc1ccc(-n2ccc(C(F)(F)F)n2)cc1)=C(\C)O	none
O=C1NCCN/C1=C\C(=O)c1ccc(Cl)cc1	none
C=CCN1C(=O)[C@H](CC(=O)NCc2cccs2)[C@@]2(C(=O)OCC)CCCC=C12	none
CCn1c2ccccc2c2cc(CN3CCN(S(=O)(=O)CC)CC3)ccc21	TTR transcr act 18.9 | HuH7 TTR inh inactive | TTR act confirm inactive
Cc1cccc(CSc2nc3c(cc2C#N)CCC3)c1	none
CC(C)(C)CCN1CCC[C@H](NC(=O)COc2ccc(F)c(Cl)c2)C1	none
CCCn1c(=O)c(Cc2ccccc2)c(O)c2ccccc21	TTR transcr act 10.7 | HuH7 TTR inh inactive | TTR act confirm inactive
CCN(C(=O)[C@@H](C)[C@@H](O)c1ccc(C(C)=O)cc1)c1ccccc1	TTR transcr act 11.3 | HuH7 TTR inh inactive | TTR act confirm inactive
COc1ccc(C(=O)NCC(=O)OCC(=O)NCCC2=CCCCC2)cc1	none
COc1ccc(Cl)cc1C(=O)NNC(=O)COC(=O)c1cccs1	TTR transcr act 10.5 | HuH7 TTR inh inactive | TTR act confirm inactive
CC(C)n1c(O)c(N=NC(=O)Cc2csc(N3CCOCC3)n2)c2ccccc21	none
CC(C)[C@H](NC(=O)N1c2ccccc2NC(=O)[C@@H]1C(C)C)C(=O)N[C@@H](C(=O)O)c1ccccc1	TTR transcr act 27
O=C(Cn1cnc2ccccc2c1=O)N1CCOCC1	TTR transcr act 12 | HuH7 TTR inh inactive | TTR act confirm inactive
CC(C(=O)N1CCc2ccccc21)N1CCN(Cc2ccc(Cl)cc2)CC1 (centres undefined)	none
N#Cc1cccc(S(=O)(=O)NCc2nnc3ccccn23)c1	none
CCC[C@H]1[C@@H](OC(=O)NC2CCC2)CC[C@@]23CCCN2C(=O)CCC[C@@H]13	none
CN(C)C(=O)c1ccc(Oc2ccc(C(=O)N(C)C)cc2)cc1	none
COc1ccc([N+](=O)[O-])c(OC)c1C(=O)NC(=O)Nc1c(F)cc(F)cc1F	TTR transcr act 126 | HuH7 TTR inh inactive | TTR act confirm inactive
COc1cc(O)c(C(CC(=O)N2CCCC(C)C2)c2ccccc2)c(OC)c1 (centres undefined)	none
Cc1cc(C)n(CC2CC(=O)N(c3ccc(Cl)cc3)C2=O)n1 (centres undefined)	none
O=C(NC1CCCc2c1cnn2-c1ccc(F)cc1F)c1ccccc1 (centres undefined)	none
COc1ccc(NC(=O)CCCCCN2C(=O)[C@@H]3Cc4ccccc4CN3C2=O)cc1Cl	none
C=CCN1C(=O)[C@@H](CC(=O)N2CCN(C(=O)C3CC3)CC2)[C@]2(C(=O)OC)CCCCC=C12	none
COc1ccc(/C=N/NC(=O)C(N)=O)c(OC)c1OC	TTR transcr act 13 | HuH7 TTR inh inactive | TTR act confirm inactive
COc1ccccc1CNC(=O)C1CCCN(S(=O)(=O)c2ccc3c(c2)CC(C)N3C(C)=O)C1 (centres undefined)	none
COc1ccc(-c2n[nH]c(=S)n2Cc2ccccc2)cc1OC	none
COc1cc(CNCc2ccccn2)ccc1OCc1ccccc1Cl	none
C[C@H](NC(=O)N1CCn2c1nc1ccccc12)C(=O)NCc1ccccc1	none
C=CCN1C[C@@H](COCc2ccccc2)OCCS1(=O)=O	none
O=C(Nc1ccc(Cl)cc1)O[C@@H]1CC[C@@]23CCCN2C(=O)CCC[C@H]3C1	none
COC(=O)C(CCCCNC(=O)OCc1ccccc1)NC(=O)CN (centres undefined)	none
CCOC(=O)c1ccc(NC(=O)Nc2ccc3c4c(cccc24)C(=O)N3CC)cc1	none
O=S(=O)(N/N=C/c1ccc(OC2CSC2)cc1)c1ccccc1	TTR transcr act 11.6 | HuH7 TTR inh inactive | TTR act confirm inactive
CCOC(=O)c1c(C)n(C)c2ccc(OCC(O)CNC(CC)CO)cc12 (centres undefined)	TTR transcr act 13.8 | HuH7 TTR inh inactive | TTR act confirm inactive
CC(OC(=O)Cn1c(C(F)(F)F)nc2ccccc21)C(=O)N1CCCc2ccccc21 (centres undefined)	none
COc1ccc(C(c2nnnn2Cc2cccs2)N2CCC(C(N)=O)CC2)c(OC)c1 (centres undefined)	none
CCN1C(=O)c2cccc3c(NC(=O)c4ccc(S(=O)(=O)N(C)C)cc4)ccc1c23	TTR transcr act 9.9 | HuH7 TTR inh inactive | TTR act confirm inactive
O=c1cc(-c2ccccc2O)nc(-c2ccccc2)[nH]1	none
CCCN(CCC)CCCNC(=O)C1c2cc(OC)c(OC)cc2C(=O)N(C)C1c1cccnc1 (centres undefined)	none
CC(CC(=O)OCC(=O)NCc1ccc(Cl)cc1)c1ccccc1 (centres undefined)	none
O=C(C(c1ccccc1)c1ccccc1)N1CCN(CCN2C(=O)c3cccc4cccc(c34)C2=O)CC1	none
COC(=O)c1cc(OC)c(OC)cc1NC(=S)Nc1cc(Cl)ccc1OC	none
CC1CCCCN1CCCNc1ccc(C(CC(N)=O)NC(=O)Cc2ccc(Br)cc2)cc1[N+](=O)[O-] (centres undefined)	none
C[C@@H]1CN([C@H](C)CO)C(=O)c2cc(NS(=O)(=O)c3ccccc3)ccc2O[C@@H](C)CCCCO[C@@H]1CN(C)Cc1ccc(Cl)c(Cl)c1	none
COc1ccc(/C=N/n2c(-c3n[nH]c4c3CCC4)n[nH]c2=S)c(OC)c1OC	none
Cc1ccccc1CN1CCCCC(NC(=O)c2ccccc2)C1=O (centres undefined)	none
Cc1ccc(C(=O)Nc2nnc(-c3ccco3)o2)cc1	none
Cc1cc(C)cc(-n2ncc3c2CCCC3NC(=O)c2cc(C)[nH]n2)c1 (centres undefined)	none
Cc1nn(CC(=O)N2CCc3ccccc32)c(C)c1S(=O)(=O)NC(C)(C)C	none
COc1ccc(-c2cc(=O)oc3cc(OCC(=O)c4cccc([N+](=O)[O-])c4)ccc23)cc1	none
